This is an account of results in the antibiotic and cytotoxicity screens of Wong et al. (2023).

The campaign covered roughly 39,000 compounds. About 3,300 (8.5%) were called active. Shown is part of a subset that was picked to be rich in actives.

The test system of the test is HepG2. Put plainly: cytotoxicity call (relative viability < 0.9). To be noted: 10 µM.
For the compound `C[C@H](CO)N1C[C@H](C)[C@H](CN(C)C(=O)Nc2ccc3c(c2)OCO3)Oc2ccc(NC(=O)CCN3CCOCC3)cc2C1=O`, the cytotoxicity call was “inactive”.
With `C[C@@H]1CN([C@H](C)CO)C(=O)Cc2cc(NC(=O)Nc3ccc4c(c3)OCO4)ccc2O[C@H]1CN(C)Cc1ccc(C(F)(F)F)cc1` the entry was “active”; with `C[C@H]1CN([C@@H](C)CO)S(=O)(=O)c2ccc(C#Cc3cccnc3)cc2O[C@H]1CN(C)CC1CCOCC1`, “inactive”.
As to `C[C@H]1CN([C@@H](C)CO)C(=O)c2cc(NC(=O)Cn3cnnn3)ccc2O[C@H]1CN(C)Cc1ccc(Oc2ccccc2)cc1`, the cytotoxicity call was “inactive”.
The result for `C[C@H]1CCCCO[C@H](CN(C)Cc2ccc(C(F)(F)F)cc2)[C@@H](C)CN([C@@H](C)CO)C(=O)c2cc(NS(=O)(=O)c3ccc(Cl)cc3)ccc2O1` reads “inactive”.
Consider `Cl.Cl.N=C(N)N`, for which the cytotoxicity call is “inactive”.
In the case of `Cc1ccc(C(=O)Oc2ccc(/C=N/c3cccs3)cc2)cc1`, the cytotoxicity call is “active”.
As to `C[C@H]1CN([C@@H](C)CO)C(=O)Cc2cc(NS(=O)(=O)c3ccc(F)cc3)ccc2O[C@@H]1CN(C)S(=O)(=O)c1ccccc1`, the cytotoxicity call was “inactive”.
For `C=CC1=C(C(=O)O)N2C(=O)C(NC(=O)C(=NO)c3csc(N)n3)C2SC1` (configuration not stated), the cytotoxicity call is “inactive”.
With `Cc1csc2sc(C(=O)Oc3ccc(Cl)cc3)c(C)c12` the entry was “inactive”; with `CC(C)CC#Cc1ccc2c(c1)O[C@H](CN(C)C(=O)Cc1ccccn1)[C@@H](C)CN([C@H](C)CO)S2(=O)=O`, “inactive”.
With `CC(C)NC(=O)N(C)C[C@H]1Oc2c(NS(=O)(=O)c3cn(C)cn3)cccc2C(=O)N([C@@H](C)CO)C[C@@H]1C`, the cytotoxicity call was “inactive”.
Turning to `O=C1O[C@@H](c2ccccc2)[C@@H](c2ccccc2)N2[C@@H](c3ccc(OCCO)cc3)[C@]3(C(=O)Nc4ccc(C#CC5=CCCCC5)cc43)[C@@H](C(=O)N3CCN(c4ncccn4)CC3)[C@H]12`, the cytotoxicity call is “inactive”.
Consider `COc1cccc(NC(=O)N(C)C[C@H]2Oc3cc(C#CC4(O)CCCC4)ccc3S(=O)(=O)N([C@@H](C)CO)C[C@@H]2C)c1`, for which the cytotoxicity call was “inactive”.
The result for `CC(C)NC(=O)Nc1ccc2c(c1)C(=O)N([C@H](C)CO)C[C@@H](C)[C@H](CN(C)Cc1ccc(C(=O)O)cc1)O2` reads “inactive”; that for `C[C@H](c1cccnc1)N(C(=O)Nc1ccccc1)C1CCCCC1`, “active”; that for `O=c1nc[nH]c2c1ncn2[C@@H]1O[C@H](CO)[C@@H](O)[C@H]1O`, “inactive”.
The result for `COCC#Cc1cnc2c(c1)C(=O)N([C@@H](C)CO)C[C@@H](C)[C@@H](CN(C)C(=O)CCN1CCCCC1)O2` reads “inactive”; that for `C[C@H]1CN([C@@H](C)CO)C(=O)Cc2cc(NS(=O)(=O)c3ccccc3)ccc2O[C@@H]1CN(C)S(=O)(=O)c1ccc(F)cc1`, “inactive”; that for `COCC#Cc1ccc2c(c1)O[C@@H](CN(C)S(=O)(=O)c1cccc(F)c1)[C@H](C)CN([C@H](C)CO)S2(=O)=O`, “inactive”.
As for `Cc1cccc(Oc2ccc(NC(=O)C3CCC(C)CC3)cc2)c1` (configuration not stated), the cytotoxicity call is “inactive”.
With `Cl.NC[C@H](N)C(=O)O`, the cytotoxicity call was “inactive”.
Turning to `C[C@H]1CN([C@@H](C)CO)C(=O)Cc2cc(NC(=O)NC3CCCCC3)ccc2O[C@H]1CN(C)S(C)(=O)=O`, the cytotoxicity call was “inactive”.
Turning to `C[C@@H]1CN([C@H](C)CO)C(=O)Cc2cc(NC(=O)Nc3ccc(F)cc3)ccc2O[C@H]1CN(C)C(=O)Nc1cccc2ccccc12`, the cytotoxicity call was “inactive”.
`Cc1coc2c1C(=O)C(=O)c1c-2ccc2c1CCCC2(C)C`: the cytotoxicity call is “active”.
On to `OC[C@H]1CC[C@@H]2O[C@H](CCc3ccc(C#CCc4ccccc4)cc3)[C@H](n3cc(-c4ccccc4)nn3)C[C@@H]2O1`, for which the cytotoxicity call was “inactive”.
With `C[C@@H]1CN([C@H](C)CO)C(=O)CCCn2cc(nn2)CO[C@H]1CN(C)C(=O)Nc1ccc2c(c1)OCO2` the entry was “inactive”; with `CNCC(O)c1ccc(O)c(O)c1.O=C(O)C(O)C(O)C(=O)O` (configuration not stated), “active”.
With `Cc1ccc(S(=O)(=O)Nc2ccc3c(c2)C(=O)N([C@H](C)CO)C[C@H](C)[C@H](CN(C)CC2CC2)O3)cc1` the entry was “inactive”.
The result for `COc1ccc(S(=O)(=O)N(C)C[C@@H]2Oc3ccc(NS(=O)(=O)c4ccc(F)cc4)cc3CC(=O)N([C@@H](C)CO)C[C@@H]2C)cc1` reads “inactive”; that for `C[C@H]1CN([C@@H](C)CO)C(=O)c2cccc(NC(=O)Nc3ccc(C(F)(F)F)cc3)c2O[C@@H]1CN(C)Cc1ccc(Cl)c(Cl)c1`, “active”; that for `CCCN(C)C[C@H]1OCCCC[C@@H](C)Oc2ccc(NS(=O)(=O)c3cn(C)cn3)cc2C(=O)N([C@@H](C)CO)C[C@@H]1C`, “inactive”.
Regarding `C[C@H](CO)N1C[C@H](C)[C@@H](CN(C)Cc2ccc(Oc3ccccc3)cc2)Oc2ccc(NC(=O)NC3CCCCC3)cc2CC1=O`, the cytotoxicity call was “inactive”.
With `O=c1ccc(=O)n(CCO)[nH]1` the entry was “inactive”.
For `Cc1noc(C)c1S(=O)(=O)Nc1ccc2c(c1)CC(=O)N([C@H](C)CO)C[C@H](C)[C@H](CN(C)S(=O)(=O)c1ccccc1)O2`, the cytotoxicity call is “inactive”.
With `Cc1ccc(S(=O)(=O)N(C)C[C@@H]2Oc3ccc(NC(=O)Nc4cccc5ccccc45)cc3CC(=O)N([C@@H](C)CO)C[C@H]2C)cc1` the entry was “inactive”.
Consider `C[C@@H]1CN([C@H](C)CO)C(=O)Cc2cc(NC(=O)Nc3ccc(F)cc3)ccc2O[C@H]1CN(C)Cc1ccc(C(F)(F)F)cc1`, for which the cytotoxicity call was “active”.
For the compound `C[C@H]1CN([C@@H](C)CO)C(=O)Cc2cc(NC(=O)Nc3ccc(C(F)(F)F)cc3)ccc2O[C@H]1CN(C)Cc1ccc(Cl)c(Cl)c1`, the cytotoxicity call was “active”.
Regarding `Cc1ccc(S(=O)(=O)N(C)C[C@H]2OCCCC[C@H](C)Oc3ccc(NC(=O)c4ccccc4)cc3C(=O)N([C@@H](C)CO)C[C@H]2C)cc1`, the cytotoxicity call is “inactive”.
With `Clc1ccc2ncccc2c1` the entry was “inactive”; with `C[C@H](CO)N1C[C@H](C)[C@H](CN(C)S(=O)(=O)c2cn(C)cn2)Oc2ncc(C#Cc3ccccc3)cc2C1=O`, “inactive”.
With `O=C1C[C@H](N2C(=O)CCC2=O)[C@@H]2CO[C@@H]1O2` the entry was “inactive”.
Consider `COC1C(C(=O)O)OC(C)C(O)C1O.COC1OC(C(=O)O)C(O)C(O)C1O` (configuration not stated) [ALGINIC ACID [Mol Wt ~200,000; monomers shown] ], for which the cytotoxicity call was “active”.
The result for `C[C@H](CCC(=O)NCCS(=O)(=O)O)[C@H]1CC[C@H]2[C@@H]3[C@H](O)C[C@@H]4C[C@H](O)CC[C@]4(C)[C@H]3C[C@H](O)[C@]12C` reads “inactive”; that for `C[C@@H]1CCCCO[C@@H](CN(C)S(C)(=O)=O)[C@@H](C)CN([C@H](C)CO)C(=O)c2cc(NS(=O)(=O)c3cccs3)ccc2O1`, “inactive”.
The result for `COc1ccc(NC(=O)Nc2ccc3c(c2)C(=O)N([C@@H](C)CO)C[C@H](C)[C@H](CN(C)S(=O)(=O)c2ccc(Cl)cc2)OCCCC[C@@H](C)O3)cc1` reads “inactive”; that for `C[C@H](CO)N1C[C@H](C)[C@H](CN(C)Cc2ccc(Oc3ccccc3)cc2)Oc2ccc(NC(=O)Nc3cccc4ccccc34)cc2C1=O`, “active”; that for `O/N=C/c1ccc2ccccc2c1`, “inactive”.
For the compound `C[C@H]1CN([C@@H](C)CO)C(=O)Cc2cc(NC(=O)Nc3ccc4c(c3)OCO4)ccc2O[C@@H]1CN(C)C(=O)Nc1ccc(C(F)(F)F)cc1`, the cytotoxicity call was “inactive”.
For `O=c1[nH]c(=O)n([C@H]2C[C@H](O)[C@@H](CO)O2)cc1C(F)(F)F`, the cytotoxicity call is “active”.
With `C[C@@H]1CN([C@@H](C)CO)C(=O)c2cc(NC(=O)Nc3ccccc3)ccc2O[C@@H]1CN(C)C(=O)Nc1cccc2ccccc12` the entry was “inactive”; with `O=C(Nc1ccc(C(F)(F)F)cc1)Nc1ccc2c(c1)[C@H]1C[C@@H](CC(=O)N3CCc4ccccc4C3)O[C@@H](CO)[C@H]1O2`, “inactive”.
With `C[C@@H]1CN([C@H](C)CO)C(=O)c2cc(NC(=O)Cc3cn(C)c4ccccc34)ccc2O[C@@H]1CN(C)Cc1ccc(Oc2ccccc2)cc1` the entry was “inactive”.
With `C[C@@H]1CN([C@H](C)CO)C(=O)Cc2cc(NC(=O)NC3CCCCC3)ccc2O[C@@H]1CN(C)C(=O)Nc1ccc(C(F)(F)F)cc1` the entry was “inactive”; with `O=C(CCCCCCC(=O)Nc1ccc([C@H]2O[C@@H](CSc3ccccn3)C[C@H](c3ccccc3)O2)cc1)NO`, “inactive”; with `C[C@@H]1CCCCO[C@H](CN(C)Cc2ccc(C(F)(F)F)cc2)[C@@H](C)CN([C@@H](C)CO)C(=O)c2cc(NC(=O)Nc3ccc(F)cc3)ccc2O1`, “active”.
For `C[C@@H]1CN([C@@H](C)CO)C(=O)Cc2cc(NS(C)(=O)=O)ccc2O[C@H]1CN(C)C(=O)Nc1ccc(F)cc1`, the cytotoxicity call was “inactive”.
The result for `CCCC#Cc1ccc2c(c1)O[C@@H](CN(C)S(=O)(=O)c1cccc(F)c1)[C@H](C)CN([C@H](C)CO)S2(=O)=O` reads “inactive”; that for `C[C@@H]1CCCCO[C@@H](CN(C)S(=O)(=O)c2ccc(F)cc2)[C@H](C)CN([C@@H](C)CO)C(=O)c2cc(NC(=O)Nc3ccc(F)cc3)ccc2O1`, “inactive”.
For the compound `C[C@H]1CN([C@@H](C)CO)C(=O)Cc2cc(NC(=O)Nc3ccc(C(F)(F)F)cc3)ccc2O[C@H]1CN(C)S(=O)(=O)c1ccc(Cl)cc1`, the cytotoxicity call was “active”.
The result for `C[C@H]1CN([C@@H](C)CO)C(=O)c2cccc(NC(=O)Nc3ccc(C(F)(F)F)cc3)c2O[C@H]1CN(C)Cc1ccc(C(=O)Nc2ccccc2N)cc1` reads “inactive”; that for `COc1ccc2c3c([nH]c2c1)[C@@H](CO)N(C[C@]13CCN(CC1)S(=O)(=O)C)C(=O)Nc1ccc(cc1)F`, “inactive”; that for `C[C@H](O)C#Cc1ccc2c(c1)O[C@@H](CN(C)C)[C@H](C)CN([C@@H](C)CO)S2(=O)=O`, “inactive”.
The result for `COc1ccc(CN(C)C[C@H]2OCCCC[C@@H](C)Oc3ccc(NC(=O)Nc4ccc(OC)cc4)cc3C(=O)N([C@H](C)CO)C[C@H]2C)cc1` reads “active”; that for `CC(C)CNC(=O)[C@@]1(c2ccc([N+](=O)[O-])cc2)CC(=O)N(CC23CC4CC(CC(C4)C2)C3)[C@@H]1c1ccc(CO)cc1I`, “inactive”.
On to `O=C(NCO)c1ccc([N+](=O)[O-])cc1`, for which the cytotoxicity call was “inactive”.
With `C[C@@H]1CCCCO[C@H](CN(C)Cc2ccc3c(c2)OCO3)[C@@H](C)CN([C@H](C)CO)C(=O)c2cc(NC(=O)c3ccccc3)ccc2O1` the entry was “inactive”; with `C[C@@H]1CN([C@@H](C)CO)C(=O)c2cc(NC(=O)Cc3ccccc3)ccc2O[C@@H](C)CCCCO[C@@H]1CN(C)S(=O)(=O)c1ccc(F)cc1`, “inactive”.
With `Nc1ncn([C@@H]2O[C@H](CO)[C@@H](O)[C@H]2O)c(=O)n1`, the cytotoxicity call is “active”.
With `C[C@@H]1CN([C@H](C)CO)C(=O)c2cc(NC(=O)Nc3ccc(F)cc3)ccc2O[C@@H](C)CCCCO[C@@H]1CN(C)Cc1ccc(C(F)(F)F)cc1` the entry was “inactive”.
Regarding `COc1ccc(-c2csc(C(C#N)=C3CCCCC3)n2)cc1`, the cytotoxicity call is “inactive”.
The result for `C[C@@H]1CCCCO[C@H](CN(C)C(=O)Nc2cccc3ccccc23)[C@H](C)CN([C@H](C)CO)C(=O)c2cc(NS(=O)(=O)c3ccc(Cl)cc3)ccc2O1` reads “active”; that for `CCO[C@@H]1OC(C(=O)N2CCN(Cc3ccc4c(c3)OCO4)CC2)=C[C@H](C)[C@H]1CCCOC(=O)NCCCCCC(=O)NO`, “inactive”; that for `CN(CC(=O)Nc1cccc(S(=O)(=O)N2CCOCC2)c1)CC(=O)Nc1ccc(Cl)c(C(F)(F)F)c1`, “inactive”.
The result for `Cc1noc(C)c1S(=O)(=O)N(C)C[C@H]1OCCCC[C@@H](C)Oc2ccc(NC(=O)Nc3ccc(C(F)(F)F)cc3)cc2C(=O)N([C@H](C)CO)C[C@@H]1C` reads “active”; that for `Cc1noc(C)c1NC(=O)N(C)C[C@@H]1Oc2ccc(NS(=O)(=O)c3cn(C)cn3)cc2CC(=O)N([C@@H](C)CO)C[C@@H]1C`, “inactive”.
The result for `C[C@@H]1CN([C@@H](C)CO)C(=O)Cc2cc(NC(=O)CCC(F)(F)F)ccc2O[C@@H]1CN(C)S(=O)(=O)c1ccccc1` reads “active”.
